Source: PubChem
Compounds with a hit are over-represented: about 5.4% of the library has one in this group of screens.
ALR inh = inhibitors of human sulfhydryl oxidase ALR; P55789; actives 3.8% (n = 290,000); inhibition, % (no concentration beside the values); purified ALR, DTT oxidation, H2O2 HRP-luminol luminescence;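 active = mean replicate inhibition above about 79%, with every replicate also reaching it, limit read from the data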
Target sequence (P55789 whole entry, looked up): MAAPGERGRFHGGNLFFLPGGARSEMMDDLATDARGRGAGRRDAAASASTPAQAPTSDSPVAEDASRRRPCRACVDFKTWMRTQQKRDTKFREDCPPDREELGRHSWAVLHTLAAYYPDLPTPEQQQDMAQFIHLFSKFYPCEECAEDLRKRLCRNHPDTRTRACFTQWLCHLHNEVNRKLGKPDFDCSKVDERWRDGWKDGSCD
beta cell repl = MIN6 beta-cell proliferation induction | MIN6 cells proliferation, ATPlite luminescence, 48 h; cells starved in 0.2% serum; 100% = growth in 10% serum | proliferation, % at 10 µM | actives 0.29% (n = 330,000);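 active = compounds whose signal lies at least 3.5 SD above the mean of all wells on their plate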;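 also: 0% = DMSO-treated cells in low-serum medium and 100% = 10% serum control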
PfM18AAP inh = blocks P. falciparum M18 aspartyl aminopeptidase; recombinant PfM18AAP, H-Glu-NHMec fluorogenic cleavage; inhibition, % at 7.35 µM; actives 1.2% (n = 290,000); AID 1822;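 active = inhibition above the campaign mean inhibition over all tested compounds plus 3 SD, cut at about 28% in these data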;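 also: 0% = plate median of test compound wells and 100% = 2 mM ZnCl2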
JMJD2C inh = human JMJD2C demethylase inhibition | GST-JMJD2C(1-420) H3K9me3 demethylation, DELFIA europium | AID 2099 | actives 0.069% (n = 330,000) | inhibition, % at 2.35 µM;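 active = more than half of a compound's replicate wells show inhibition beyond 50%, single wells judged on their own value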;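 also: signal counts dimethyl H3K9 product captured on neutravidin plate; 0% = median of DMSO wells and 100% = 0.3 times that DMSO median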
Granule exo inh = lytic granule exocytosis inhibition; TALL-104 LAMP-1 surface exposure, flow cytometry; cells stimulated with thapsigargin and PMA; inhibition, % at 10 µM; actives 0.66% (n = 360,000);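 active = inhibition above about 55%, limit read from the data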
SMARCA2 act = SMARCA2 function activation, primary screen | MG213 cells, MMTV-luciferase reporter, dexamethasone, overnight | activation, % at 9.1 µM | actives 1% (n = 370,000); in the data active = activation above about 7.8%;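 also: 0% = vehicle wells and 100% = reference activator wells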
Granule exo CP1 = blocks lytic granule exocytosis; actives 11% (n = 1,500); shares compounds with Granule exo inh; inhibition, % at 10 µM; TALL-104 cells, LAMP-1 externalization, flow cytometry; stimulated with PMA plus thapsigargin; AID 651954; in the data active = inhibition above about 60%;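 also: 0% = stimulated vehicle wells and 100% = unstimulated wells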
Starred values were filed as active, the others as inactive; x = no result given.

SMILES	ALR inh	beta cell repl	PfM18AAP inh	JMJD2C inh	Granule exo inh	SMARCA2 act	Granule exo CP1
Oc1ccc(Br)cc1/C=N/n1c(-c2ccccc2)n[nH]c1=S	67	1	1	-5	0	-1	x
CN1c2ccsc2/C(=N/NC(=O)c2c(F)cccc2F)CS1(=O)=O	37	2	-15	-3	-3	-1	x
CC(=O)N1c2ccc(C)cc2C(c2ccccc2)CC1C (stereo unspecified)	5	-4	3	-1	80*	-3	-10
CCc1ccc(NC(=O)CSc2nc3ccccc3c(=O)n2CCCC(=O)NCCCN2CCOCC2)cc1	x	-3	-13	3	63*	4	15
COc1ccc2oc(=O)cc(CN(C)Cc3ccccc3)c2c1	x	-3	6	-7	72*	-5	0
Cc1ccccc1NC(=O)N(C)[C@H]1C[C@H]2c3[nH]c4c(-c5ccccc5)cccc4c3CCN2C(=O)[C@H]1[C@H](C)O	x	x	x	x	x	3	x
CC[C@H](CCCc1ccc(F)cc1)CN(Cc1ccc(OC)cc1)S(=O)(=O)c1ccc(C)cc1	x	x	x	x	x	-3	x
COc1cc(Cl)c(CN2CCCC(CO)(Cc3ccccc3F)C2)cc1OC (stereo unspecified)	x	-1	2	-8	66*	-3	-13
Cc1nn(-c2ccccc2)c2sc(C(=O)N3CCC4(CC3)OCCO4)cc12	x	x	x	x	x	-5	x
CC(C)(C)C(=O)NCC12C=CC(O1)C1C(=O)N(c3ccccc3)C(=O)C12 (stereo unspecified)	x	1	-16	7	64*	-1	1
CCCCCCCCNCCS(=O)(=O)NCc1ccccc1	x	x	x	x	63*	-2	32
COc1ccc(N(C)S(=O)(=O)c2cccc(C(=O)Nc3ccc4c(c3)OCCO4)c2)cc1	-8	-1	1	-30	90*	-6	-3
COc1ccc(CSc2nncn2N)cc1Br	-15	1	6	-9	-1	-2	x
CC1=C(C(=O)OCc2ccccc2)C(c2ccc(Cl)cc2Cl)NC(=O)N1CCCC(=O)O (stereo unspecified)	1	-4	3	-4	75*	x	-5
CCN(CC)C(=O)CC[C@@H]1CC[C@]2(CCCN(C(=O)C3CCCCC3)C2)O1	x	x	x	x	x	-5	x
CC(SCC(=O)Nc1ccccc1)c1nc2ccccc2c(=O)[nH]1 (stereo unspecified)	-21	-1	-2	-8	1	-2	x
C=CCNC(=O)NCC1CCN(Cc2ccc(OC)cc2)CC1	x	x	x	x	x	-3	x
CCOC(=O)[C@@]12CCCC=C1N(CCc1ccc(Cl)cc1)C(=O)[C@H]2CC(=O)N1CCN(C(=O)c2ccco2)CC1	x	x	x	x	x	-3	x
Cc1c(C(=O)N(Cc2ccc(Cl)cc2)C2CCS(=O)(=O)C2)oc2ccccc12 (stereo unspecified)	-5	0	-1	-7	74*	0	-12
CC1=CC(=Nc2c(C)n(C)n(-c3ccccc3)c2=O)C=CC1=O	x	-6	17	-10	x	x	x
CS(=O)(=O)c1nc(-c2ccc(F)cc2)cc(C(F)(F)F)n1	x	x	-5	-1	86*	-11	18
Cc1nccn1CC(=O)O	-7	-2	x	-5	x	3	x
Clc1ccc(CN2CCN(N=Cc3cccc(OCc4ccccc4)c3)CC2)cc1	x	x	x	x	x	1	x
O=C(NCC1CC1(Cl)Cl)Nc1ccc(Cl)c(Cl)c1 (stereo unspecified)	-1	-4	8	8	90*	-1	-12
CCC(=O)Nc1ccc(N2CCCCC2)cc1	x	-3	7	3	3	2	x
SMILES	ALR inh	beta cell repl	PfM18AAP inh	JMJD2C inh	Granule exo inh	SMARCA2 act	Granule exo CP1
C=CCOc1ccccc1CN1CCC(CO)(CCOc2ccccc2)CC1	0	-4	-7	-4	69*	3	-13
Cc1cccc(CN2CCc3c([nH]c4ccccc34)C2CC(C)C)n1 (stereo unspecified)	0	-4	2	-3	63*	0	-3
COCCCNC(=S)N1CCN(c2nc(C)nc3sc4c(c23)CCCC4)CC1	10	-2	-13	14	66*	-4	-3
Nc1ccc2nc(SCC(=O)N3CCN(c4ccccc4)CC3)sc2c1	x	-1	-7	-1	-3	-4	x
O=C(Nc1ccccc1-c1nc2ccccc2s1)c1ccco1	2	-1	6	-2	71*	-1	-2
CC(=O)N1c2ccccc2S(=O)(=O)c2c1ccc1ccccc21	x	x	x	x	79*	-3	-13
CCN(Cc1ccc(C#CCCO)cc1)CC1CCCN(CCc2cccc(F)c2)C1 (stereo unspecified)	x	-5	1	10	88*	-1	-10
COC(=O)[C@]12C[C@H](CC(=O)NCc3cccc4ccccc34)C(=O)N(CCc3ccc(OC)c(OC)c3)C1=C[C@H](C(C)C)O[C@@H]2C1CC1	x	x	x	x	x	-1	x
NC(=O)c1c(NC(=S)Nc2ccccc2)sc2c1CCCC2	-20	1	26	4	-2	-1	x
COC(=O)[C@]12C[C@H](CC(=O)NCC3CCCCC3)C(=O)N(CCC3=CCCCC3)C1=C[C@H](C1CCCC1)O[C@@H]2C	x	x	x	x	x	-1	x
CCOc1ccc2nc(NC(=O)CS(=O)(=O)c3ccccc3)sc2c1	-22	-2	7	2	-4	4	x
COc1ccc(C(=O)OC(C)C(=O)NC(C)CCc2ccccc2)c(OC)c1 (stereo unspecified)	-15	-2	-1	7	58*	-1	-12
Cc1cc(Nc2cccc(Cl)c2)nc(-c2ccccc2O)n1	-2	-7	4	-1	56*	-3	-4
Cc1ccc(C)c(NC(=O)C2CCCN2S(=O)(=O)c2cccc3cccnc23)c1 (stereo unspecified)	x	x	x	x	x	-1	x
Clc1ccc(C2NCCc3sccc32)cc1 (stereo unspecified)	-2	-1	-3	9	-1	1	x
CCCCCc1cc(=O)oc2c(C(CCN(CC)CC)c3ccc(OC)cc3)c(OC)cc(OC)c12 (stereo unspecified)	-82	-8	x	-6	-4	-1	x
